Source: PubChem BioAssay (National Center for Advancing Translational Sciences (NCATS))
ClpP mod – qHTS Assay for Activators of ClpP. Potency, µM (titrated, usually from 57.5 µM). actives 1.9% (n = 340,000). ATP-dependent Clp protease proteolytic subunit (Bacillus subtilis (strain 168)), P80244. purified B. subtilis ClpP, FRET peptide cleavage, 20 min; active = well fitted falling curve with a large enough effect; inconclusive = small, poorly fitted or top-dose-only effect; inactive = no such curve, though single readings can be large or run the other way; note: the source files actives as falling curves though it sought activators and does not explain the sign; nearly all actives have a fitted effect of over 65% in size
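ClpP 10 microg/mL final, pH 8 Tris/KCl buffer with BSA, glycerol, Tween-20; compound pinned in; FRET-FV substrate; RT 20 min; Ex320/Em430; ΔFRET vs ADEP 5.8 microM, DMSO, no enzyme.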
RORg inh – ROR gamma (mouse) transcription inhibition; P51450; Drosophila S2 Gal4-RORgamma UAS-luciferase reporter, 20 h; Potency, µM (titrated, usually from 53.6 µM), most hits filed as inhibitors; actives 5.4% (n = 310,000); AID 2551; note: nearly all actives have a fitted effect of over 60% in size
Target sequence (P51450 whole entry, looked up, the tested form may be a part): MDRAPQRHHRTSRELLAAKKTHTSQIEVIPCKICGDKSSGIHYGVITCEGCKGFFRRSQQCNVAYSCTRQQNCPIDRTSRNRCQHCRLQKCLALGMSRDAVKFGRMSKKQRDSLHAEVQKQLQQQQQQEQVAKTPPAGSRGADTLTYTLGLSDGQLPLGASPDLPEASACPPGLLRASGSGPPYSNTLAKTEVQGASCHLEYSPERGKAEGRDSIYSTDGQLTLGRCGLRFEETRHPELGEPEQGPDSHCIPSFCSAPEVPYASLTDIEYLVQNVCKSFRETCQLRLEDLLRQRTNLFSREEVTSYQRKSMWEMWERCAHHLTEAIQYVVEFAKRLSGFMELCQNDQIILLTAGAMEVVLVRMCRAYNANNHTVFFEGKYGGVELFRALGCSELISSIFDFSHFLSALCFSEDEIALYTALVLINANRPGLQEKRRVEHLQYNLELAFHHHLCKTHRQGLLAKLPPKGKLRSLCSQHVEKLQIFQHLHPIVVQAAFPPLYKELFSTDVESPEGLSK
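Stably transfected Drosophila Schneider cells are the test system, with ROR gamma fused to Gal4 and luciferase under UAS control; luminescence is read after 20 hr of 700 uM copper sulfate induction at ambient temperature.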
Epigenetic reg – derepresses silenced GFP reporter in murine cells; murine LDR cells, GFP reporter derepression, 30 h; Potency, µM (highest dose often 53.9 µM), most hits filed as activators; actives 0.2% (n = 280,000); AID 1865; note: nearly all actives have a fitted effect of over 60% in size
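GFP-positive cell count by laser-scanning cytometry (objects 20–120 um) after 30 h, 37 C compound exposure of murine LDR cells; reporter is CMV-GFP integrated at a silenced locus, inducible by HDAC or DNMT inhibitors.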
Gal4-VP16 FLuc – Gal4-VP16 reporter inhibition counter-screen; Drosophila S2 Gal4-VP16 UAS-luciferase, luminescence, 20 h; Potency, µM (highest dose often 53.6 µM), actives largely listed as inhibitors; actives 3.5% (n = 310,000); AID 2546;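 note: Gal4-VP16 expression switched on by copper sulfate through the metallothionein promoter; nearly all actives have a fitted effect of over 50% in size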
Sfp PPTase inh – Sfp phosphopantetheinyl transferase inhibition; Q9F4F7; Biochemical Sfp PPTase activity, qHTS; Potency, µM, hits mostly inhibitors; actives 3.5% (n = 310,000); AID 1490;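 note: the enzyme is Sfp with the accession as filed and its product quenches rhodamine fluorescence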
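Step 1, compound plus 15 nM Sfp-PPTase, 15 min, room temperature. Step 2, add rhodamine-CoA (5 uM) and BHQ-2-YbbR (12.5 uM). Step 3, read 525/598 nm fluorescence at 0 and 30 min.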
PINK1 modulator – modulators of PINK1 expression | PINK1 immunofluorescence, high-content cytometry, 24 h | Potency, µM (series often up to 76.6 µM), most hits filed as activators | actives 0.2% (n = 410,000) | AID 624263; active = well fitted activation curve with a large enough effect; inconclusive = small, poorly fitted or top-dose-only effect; cell line not stated here; note: nearly all actives have a fitted effect of over 65% in size
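Stable cell line treated 24 h with compounds at 5 concentrations (CCCP controls), then fixed and immunostained for PINK1 plus nuclear and cell stains; PINK1 immunofluorescence quantified by laser-scanning microplate cytometry.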
A number is an active result; – = inactive; ? = inconclusive; · = not tested or not shown; [ ] = dose if it differs, or a comment. Sampled rows, rich in hits. Any-hit rate of the full collection: about 8.1%. Unless noted, calls come from the whole dose curve; as a rule, active = well fitted curve in the direction sought with a large enough effect; inconclusive = small, poorly fitted or top-dose-only effect, or another doubt; inactive = no such curve, though single readings can be large; an effect the other way counts as inactive or inconclusive.

SMILES | ClpP mod | RORg inh | Epigenetic reg | Gal4-VP16 FLuc | Sfp PPTase inh | PINK1 modulator
CCCc1nc([N+](=O)[O-])c(S(=O)(=O)c2ccccc2)n1CC(C)C | · | ? | – | ? | – | –
Cc1cccc(NC(=S)NC(=O)c2cc(-c3ccccc3)nc3ccccc23)c1 | – | 2µM | – | 5.62µM | – | –
Cc1snnc1C(=O)NC(=S)Nc1ccccc1 | · | 4.5µM | – | 5.6µM | 40µM | –
Cc1ccc2ccc3cc(C(=O)N4CCN(c5ccccc5)CC4)nc3c2[nH]1 | – | · | – | · | · | –
Cc1cc(C)c2c(NC(=S)NC(=O)c3ccccc3)n[nH]c2n1 | – | 5.6µM | – | ? | – | –
CCC(=O)Nc1cccc(C2=NOC3(C2)C[C@@H](C(N)=O)N(C(=O)CC)C3)c1 (stereo partly drawn) | – | – | – | – | – | –
Cc1ccccc1C(=O)NNC(=S)NC(=O)c1cccnc1 | – | 11µM | – | ? | ? | –
CCCNC(=O)c1cc2n(n1)CCCN(Cc1ccc(F)cc1)C2=O | – | · | – | · | · | –
COc1ccc(-c2nc3ccccc3c(=O)[nH]2)cc1 | · | ? | · | – | – | –
CCN(CC)c1ccc(/C=N/Nc2nc3ccccc3[nH]2)c(O)c1 | ? | 3.5µM | ? | 2.8µM | – | ?
Cc1ccc2[nH]c(=O)c(CN(Cc3nnnn3C3CCCC3)C3CCCCC3)cc2c1 | – | – | – | – | – | –
O=C(CSc1nnc(-c2ccc(C(F)(F)F)cn2)o1)Nc1ccccc1Cl | – | – | – | – | 70.8µM | –
O=[N+]([O-])c1ccc(S(=O)(=O)N2CCN(Cc3ccco3)CC2)cc1 | · | – | · | – | 56µM | –
O=C(COC(=O)/C=C/c1ccco1)NC1CCCCC1 | – | · | · | · | · | –
Cc1cc(C)c2c(NC(=S)Nc3ccccc3)n[nH]c2n1 | – | 1.1µM | – | 3.2µM | – | –
N#Cc1ccc(C(=O)N(Cc2ccco2)Cc2cccs2)cc1 | – | · | · | · | · | –
CCNC(=O)c1cccc(S(=O)(=O)N2CCCCCC2)c1 | – | – | ? | – | – | –
CCN(CC)CCCN(Cc1cc2cc(OC)ccc2[nH]c1=O)C(=O)Nc1ccc(F)cc1 | 28µM | – | – | – | – | –
CCN(C(=O)CN1CCCCCC1)c1c(N)n(Cc2ccccc2)c(=O)[nH]c1=O | – | · | · | · | · | –
COc1cccc(CNC(=O)c2cc3c(=O)n(Cc4cccnc4)ccc3nc2C)c1 | ? | · | – | · | · | –
COc1cccc(/C=N/n2c(-c3cccs3)n[nH]c2=S)c1 | – | 7.1µM | – | – | – | –
COc1cc(C(=S)N2CCN(c3ccccc3Cl)CC2)cc(O)c1O | – | ? | – | – | 35µM | –
COC(=O)N=Nc1c(O)n(Cc2ccccc2)c2ccccc12 | · | – | – | – | – | –
Cc1ccc(/C=C/c2nnc(-c3cccc(C)c3)o2)cc1 | 32µM | – | – | – | – | –
COc1ccc2c(c1)O[C@@H](c1ccc3c(c1)OCO3)[C@H](OC(=O)NS(=O)(=O)c1ccc(C)cc1)C2=O | · | ? | – | – | – | ·
SMILES | ClpP mod | RORg inh | Epigenetic reg | Gal4-VP16 FLuc | Sfp PPTase inh | PINK1 modulator
Fc1cccc(NC(=S)N2CCCCC2)c1 | – | 13µM | – | ? | – | –
O=C(Nc1nc2ccccc2[nH]1)NC1CCCCC1 | – | 11µM | · | ? | – | –
Cc1cccc(N/C=C/C(=O)c2ccc(Cl)cc2)c1 | – | 3.16µM | · | ? | – | –
C/C(=N\NC(=O)CCc1ccccc1)C1C(=O)c2ccccc2C1=O | – | 0.56µM | – | 2µM | – | –
COCCn1c(SCC(=O)c2ccc(Cl)cc2)nnc1C(C)C | – | – | – | – | 79.4µM | –
Cc1ccc(S(=O)(=O)Nc2ccc(O)c3ncccc23)cc1 | – | 2.5µM | ? | ? | – | –
C/C(=N\NC(=O)c1ccc(C)cc1C)c1ccc(-n2ccnc2)cc1 | – | – | – | – | – | –
CN(C)C=Nc1ncc2c3ccccc3n(CCN(C)C)c2c1C#N | ? | – | – | ? | – | –
COc1ccc(NC(=O)Cn2c(=O)n(Cc3ccco3)c(=O)c3sc4ccccc4c32)cc1Cl | – | · | ? | · | · | –
COc1cc(Br)c(-c2sc(Nc3ccccc3)n[n+]2-c2ccc(F)cc2)cc1OC | – | 6.31µM | · | – | – | –
